# Source: the supplement of paper PMC4022240
# ± gives the standard deviation.
# T1: HaloTag-ATRX ADD domain (163-292)
# T1 chain: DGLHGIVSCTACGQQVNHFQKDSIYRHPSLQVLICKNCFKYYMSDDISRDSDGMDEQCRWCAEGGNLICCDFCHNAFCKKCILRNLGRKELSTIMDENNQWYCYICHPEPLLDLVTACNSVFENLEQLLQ
# Assays:
# Assay in all cases: peptide microarray binding signal (635 nm), min-max normalized on array (fraction of array maximum); higher = stronger binding
# [1] = target: T1, HaloTag-ATRX ADD domain (163-292)
# Description: (§1)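 Histone 13-mer peptides were synthesized as cellulose conjugates with a C-terminal 20-atom PEG linker and printed in triplicate on nitrocellulose. The sequence given is the unmodified backbone; PTMs (Kme1/2/3, Kac, Sph/Tph, Rme/Rme2a/Rme2s, Rcit) are listed in the label and the 'peptide modifications' condition. Slides were probed at 4 °C for 1 h with biotin-labelled (HQ)5-HaloTag reader fusions (ATRX-ADD, ING2-PHD) then streptavidin-Alexa647, or with rabbit histone antibodies then anti-rabbit Alexa647. The mean 635 nm signal of the triplicate spots was scaled 0-1 between the lowest and highest values on each array.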
# [2] = target: HaloTag-ING2 PHD (mouse Ing2 200-280)
# Description: as §1
# [3] = target: anti-H3K4me3 antibody ab8580
# Description: as §1
# [4] = target: anti-H3K9me3 antibody ab8898
# Description: as §1
# [5] = peptide region: H3 1-13, peptide modifications: H3T6ph, binder concentration: 1:2,000 dilution
# [6] = peptide region: H3 1-13, peptide modifications: H3T6ph, binder concentration: 1:10,000 dilution
# [7] = peptide region: H3 1-13, peptide modifications: H3T6ph H3R8cit, binder concentration: 1:2,000 dilution
# [8] = peptide region: H3 1-13, peptide modifications: H3T6ph H3R8cit, binder concentration: 1:10,000 dilution
# [9] = peptide region: H3 5-17, peptide modifications: H3K9ac H3K14me1, binder concentration: 1:2,000 dilution
# [10] = peptide region: H3 5-17, peptide modifications: H3K9ac H3K14me1, binder concentration: 1:10,000 dilution
# [11] = peptide region: H3 5-17, peptide modifications: H3K9ac H3K14me2, binder concentration: 1:2,000 dilution
# [12] = peptide region: H3 5-17, peptide modifications: H3K9ac H3K14me2, binder concentration: 1:10,000 dilution
# [13] = peptide region: H3 1-13, peptide modifications: H3T6ph H3R8me1, binder concentration: 1:2,000 dilution
# [14] = peptide region: H3 1-13, peptide modifications: H3T6ph H3R8me1, binder concentration: 1:10,000 dilution
# [15] = peptide region: H3 5-17, peptide modifications: H3K9ac H3K14ac, binder concentration: 1:2,000 dilution
# [16] = peptide region: H3 5-17, peptide modifications: H3K9ac H3K14ac, binder concentration: 1:10,000 dilution
# [17] = peptide region: H3 1-13, peptide modifications: H3T6ph H3R8me2s, binder concentration: 1:2,000 dilution
# [18] = peptide region: H3 1-13, peptide modifications: H3T6ph H3R8me2s, binder concentration: 1:10,000 dilution
# [19] = peptide region: H3 1-13, peptide modifications: H3T6ph H3R8me2a, binder concentration: 1:2,000 dilution
# [20] = peptide region: H3 1-13, peptide modifications: H3T6ph H3R8me2a, binder concentration: 1:10,000 dilution
# [21] = peptide region: H3 1-13, peptide modifications: H3T6ph H3K9me3, binder concentration: 1:2,000 dilution
# [22] = peptide region: H3 1-13, peptide modifications: H3T6ph H3K9me3, binder concentration: 1:10,000 dilution
# [23] = peptide region: H3 5-17, binder concentration: 1:2,000 dilution
# [24] = peptide region: H3 5-17, binder concentration: 1:10,000 dilution
binder,measurement,setting,value
ARTKQTARKSTGG [H3 1-13 A R T K Q Tph A R K S T G G],peptide microarray binding signal,"[1]; peptide region: H3 1-13, peptide modifications: H3T6ph, binder concentration: 50 nM",0.004044 ± 1.6e-05
same,peptide microarray binding signal,"[1]; peptide region: H3 1-13, peptide modifications: H3T6ph, binder concentration: 500 nM",0.009 ± 0.00047
same,peptide microarray binding signal,"[2]; peptide region: H3 1-13, peptide modifications: H3T6ph, binder concentration: 10 nM",0.0046 ± 0.00047
same,peptide microarray binding signal,"[2]; peptide region: H3 1-13, peptide modifications: H3T6ph, binder concentration: 100 nM",0.0195 ± 0.002
same,peptide microarray binding signal,[3]; [5],0.000793 ± 7.5e-05
same,peptide microarray binding signal,[3]; [6],0.000285 ± 3.1e-06
same,peptide microarray binding signal,[4]; [5],0.000755 ± 2.9e-05
same,peptide microarray binding signal,[4]; [6],0.000288
ARTKQTARKSTGG [H3 1-13 A R T K Q Tph A Rcit K S T G G],peptide microarray binding signal,"[1]; peptide region: H3 1-13, peptide modifications: H3T6ph H3R8cit, binder concentration: 50 nM",0.00461 ± 9.2e-05
same,peptide microarray binding signal,"[1]; peptide region: H3 1-13, peptide modifications: H3T6ph H3R8cit, binder concentration: 500 nM",0.00667 ± 0.00019
same,peptide microarray binding signal,"[2]; peptide region: H3 1-13, peptide modifications: H3T6ph H3R8cit, binder concentration: 10 nM",0.004536 ± 4e-05
same,peptide microarray binding signal,"[2]; peptide region: H3 1-13, peptide modifications: H3T6ph H3R8cit, binder concentration: 100 nM",0.00652 ± 0.00029
same,peptide microarray binding signal,[3]; [7],0.000396
same,peptide microarray binding signal,[3]; [8],0.000114 ± 1.3e-06
same,peptide microarray binding signal,[4]; [7],0.000332 ± 8.8e-06
same,peptide microarray binding signal,[4]; [8],0.000807 ± 2.5e-05
QTARKSTGGKAPR [H3 5-17 Q T A R Kac S T G G Kme A P R],peptide microarray binding signal,"[1]; peptide region: H3 5-17, peptide modifications: H3K9ac H3K14me1, binder concentration: 50 nM",0.00746 ± 0.00018
same,peptide microarray binding signal,"[1]; peptide region: H3 5-17, peptide modifications: H3K9ac H3K14me1, binder concentration: 500 nM",0.024 ± 0.0017
same,peptide microarray binding signal,"[2]; peptide region: H3 5-17, peptide modifications: H3K9ac H3K14me1, binder concentration: 10 nM",0.023 ± 0.0062
same,peptide microarray binding signal,"[2]; peptide region: H3 5-17, peptide modifications: H3K9ac H3K14me1, binder concentration: 100 nM",0.0497 ± 0.004
same,peptide microarray binding signal,[3]; [9],0.00345 ± 0.00048
same,peptide microarray binding signal,[3]; [10],0.00205 ± 3.8e-05
same,peptide microarray binding signal,[4]; [9],0.0192 ± 0.002
same,peptide microarray binding signal,[4]; [10],0.00882 ± 0.00058
QTARKSTGGKAPR [H3 5-17 Q T A R Kac S T G G Kme2 A P R],peptide microarray binding signal,"[1]; peptide region: H3 5-17, peptide modifications: H3K9ac H3K14me2, binder concentration: 50 nM",0.00746 ± 0.00033
same,peptide microarray binding signal,"[1]; peptide region: H3 5-17, peptide modifications: H3K9ac H3K14me2, binder concentration: 500 nM",0.0201 ± 0.0018
same,peptide microarray binding signal,"[2]; peptide region: H3 5-17, peptide modifications: H3K9ac H3K14me2, binder concentration: 10 nM",0.0147 ± 0.0015
same,peptide microarray binding signal,"[2]; peptide region: H3 5-17, peptide modifications: H3K9ac H3K14me2, binder concentration: 100 nM",0.0485 ± 0.015
same,peptide microarray binding signal,[3]; [11],0.0108 ± 0.00077
same,peptide microarray binding signal,[3]; [12],0.00468 ± 0.00039
same,peptide microarray binding signal,[4]; [11],0.0189 ± 0.00074
same,peptide microarray binding signal,[4]; [12],0.406 ± 0.064
ARTKQTARKSTGG [H3 1-13 A R T K Q Tph A Rme K S T G G],peptide microarray binding signal,"[1]; peptide region: H3 1-13, peptide modifications: H3T6ph H3R8me1, binder concentration: 50 nM",0.00476 ± 9.2e-05
same,peptide microarray binding signal,"[1]; peptide region: H3 1-13, peptide modifications: H3T6ph H3R8me1, binder concentration: 500 nM",0.022 ± 0.0012
same,peptide microarray binding signal,"[2]; peptide region: H3 1-13, peptide modifications: H3T6ph H3R8me1, binder concentration: 10 nM",0.00507 ± 0.0011
same,peptide microarray binding signal,"[2]; peptide region: H3 1-13, peptide modifications: H3T6ph H3R8me1, binder concentration: 100 nM",0.0331 ± 0.012
same,peptide microarray binding signal,[3]; [13],0.00111 ± 7.2e-05
same,peptide microarray binding signal,[3]; [14],0.00148 ± 0.0001
same,peptide microarray binding signal,[4]; [13],0.00234 ± 0.00042
same,peptide microarray binding signal,[4]; [14],0.00213 ± 7.1e-05
QTARKSTGGKAPR [H3 5-17 Q T A R Kac S T G G Kac A P R],peptide microarray binding signal,"[1]; peptide region: H3 5-17, peptide modifications: H3K9ac H3K14ac, binder concentration: 50 nM",0.0318 ± 0.0049
same,peptide microarray binding signal,"[1]; peptide region: H3 5-17, peptide modifications: H3K9ac H3K14ac, binder concentration: 500 nM",0.0984 ± 0.027
same,peptide microarray binding signal,"[2]; peptide region: H3 5-17, peptide modifications: H3K9ac H3K14ac, binder concentration: 10 nM",0.0862 ± 0.034
same,peptide microarray binding signal,"[2]; peptide region: H3 5-17, peptide modifications: H3K9ac H3K14ac, binder concentration: 100 nM",0.048 ± 0.023
same,peptide microarray binding signal,[3]; [15],0.0141 ± 0.0045
same,peptide microarray binding signal,[3]; [16],0.0234 ± 0.0064
same,peptide microarray binding signal,[4]; [15],0.03 ± 0.0085
same,peptide microarray binding signal,[4]; [16],0.0332 ± 0.014
ARTKQTARKSTGG [H3 1-13 A R T K Q Tph A Rme2s K S T G G],peptide microarray binding signal,"[1]; peptide region: H3 1-13, peptide modifications: H3T6ph H3R8me2s, binder concentration: 50 nM",0.0201 ± 0.0019
same,peptide microarray binding signal,"[1]; peptide region: H3 1-13, peptide modifications: H3T6ph H3R8me2s, binder concentration: 500 nM",0.0152 ± 0.0026
same,peptide microarray binding signal,"[2]; peptide region: H3 1-13, peptide modifications: H3T6ph H3R8me2s, binder concentration: 10 nM",0.0119 ± 0.00043
same,peptide microarray binding signal,"[2]; peptide region: H3 1-13, peptide modifications: H3T6ph H3R8me2s, binder concentration: 100 nM",0.0145 ± 0.00066
same,peptide microarray binding signal,[3]; [17],0.00287 ± 9.2e-05
same,peptide microarray binding signal,[3]; [18],0.000571
same,peptide microarray binding signal,[4]; [17],0.0029 ± 6.7e-05
same,peptide microarray binding signal,[4]; [18],0.00646 ± 0.0018
ARTKQTARKSTGG [H3 1-13 A R T K Q Tph A Rme2a K S T G G],peptide microarray binding signal,"[1]; peptide region: H3 1-13, peptide modifications: H3T6ph H3R8me2a, binder concentration: 50 nM",0.00677 ± 0.00082
same,peptide microarray binding signal,"[1]; peptide region: H3 1-13, peptide modifications: H3T6ph H3R8me2a, binder concentration: 500 nM",0.0179 ± 0.002
same,peptide microarray binding signal,"[2]; peptide region: H3 1-13, peptide modifications: H3T6ph H3R8me2a, binder concentration: 10 nM",0.00961 ± 0.00061
same,peptide microarray binding signal,"[2]; peptide region: H3 1-13, peptide modifications: H3T6ph H3R8me2a, binder concentration: 100 nM",0.054 ± 0.0051
same,peptide microarray binding signal,[3]; [19],0.00166 ± 0.00015
same,peptide microarray binding signal,[3]; [20],0.0012 ± 1.2e-05
same,peptide microarray binding signal,[4]; [19],0.00384 ± 0.00058
same,peptide microarray binding signal,[4]; [20],0.00185 ± 6.1e-05
ARTKQTARKSTGG [H3 1-13 A R T K Q Tph A R Kme3 S T G G],peptide microarray binding signal,"[1]; peptide region: H3 1-13, peptide modifications: H3T6ph H3K9me3, binder concentration: 50 nM",0.007335 ± 6.2e-05
same,peptide microarray binding signal,"[1]; peptide region: H3 1-13, peptide modifications: H3T6ph H3K9me3, binder concentration: 500 nM",0.01343 ± 9.1e-05
same,peptide microarray binding signal,"[2]; peptide region: H3 1-13, peptide modifications: H3T6ph H3K9me3, binder concentration: 10 nM",0.0229 ± 0.0005
same,peptide microarray binding signal,"[2]; peptide region: H3 1-13, peptide modifications: H3T6ph H3K9me3, binder concentration: 100 nM",0.0339 ± 0.003
same,peptide microarray binding signal,[3]; [21],0.0494 ± 0.0093
same,peptide microarray binding signal,[3]; [22],0.0422 ± 0.0078
same,peptide microarray binding signal,[4]; [21],0.269 ± 0.024
same,peptide microarray binding signal,[4]; [22],0.17 ± 0.021
QTARKSTGGKAPR [H3 5-17 Q T A R K S T G G K A P R],peptide microarray binding signal,"[1]; peptide region: H3 5-17, binder concentration: 50 nM",0.00796 ± 0.00026
same,peptide microarray binding signal,"[1]; peptide region: H3 5-17, binder concentration: 500 nM",0.00462 ± 0.00035
same,peptide microarray binding signal,"[2]; peptide region: H3 5-17, binder concentration: 10 nM",0.00376 ± 7.2e-05
same,peptide microarray binding signal,"[2]; peptide region: H3 5-17, binder concentration: 100 nM",0.00489 ± 0.00045
same,peptide microarray binding signal,[3]; [23],0.000982 ± 8.5e-05
same,peptide microarray binding signal,[3]; [24],0.00143 ± 0.00013
same,peptide microarray binding signal,[4]; [23],0.00242 ± 0.0011
same,peptide microarray binding signal,[4]; [24],0.00265 ± 0.00021
